# The panel holds about 79,000 compounds, 15% with a hit somewhere; the sample as a whole holds those more often. A number with no mark means an inactive call. No stated cut-off is given here; in the data, active means growth inhibition above about 70%; inactive means the rest.
# Experiment: NCI Yeast Anticancer Drug Screen. Data for the rad50 strain (AID 155);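 further: 0% = growth of vehicle-only cultures of the same strain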
# Details: S. cerevisiae rad50 strain growth inhibition; at 1.2 µM; hits give high values
# Procedure, shortened: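 A DNA repair-deficient yeast mutant serves as the test organism; compound-induced growth inhibition is calculated against vehicle-treated cells.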
row,SMILES,growth inhibition [%]
1,CC(CN(C)C)C(=O)/C=C/c1ccc(Cl)c(Cl)c1 (stereo unspecified),0
2,CCCCCCNCCCNc1c2cc(OC)ccc2nc2cccc([N+](=O)[O-])c12,5
3,NC(=S)N1N=C2c3ccccc3CC[C@H]2[C@@H]1c1ccc(Cl)cc1,-6
4,C/C(=N/NC(=S)Nc1ccccc1C)c1ccccn1,1
5,O=C1/C(=C/c2ccc(Cl)c(Cl)c2)CNC/C1=C\c1ccc(Cl)c(Cl)c1,12
6,CC(C)OP(=O)(OC(C)C)C(=NCCO)NNc1ccc([N+](=O)[O-])cc1,-5
7,N#CCC(=O)N/N=C(\c1ccccc1)C(c1ccccc1)C1(O)C(=O)Nc2c(Cl)ccc(Cl)c21 (stereo unspecified),5
8,CC(C)(CN1CCCCC1)C(=O)CC(SCCS(=O)(=O)O)c1ccccc1 (stereo unspecified),1
9,COC1=CCC23C(=O)C=CC(=O)C2(C1)C(=O)c1ccccc1C3=O (stereo unspecified),-27
10,CCCCN(CCCC)c1ccc(N=Nc2ccc(S(=O)(=O)O)cc2)cc1,16
11,c1ccc2nc3c(nc2c1)sc1ccccc13,13
12,O=C1c2ccccc2-c2ccc(N=Cc3ccccc3)cc21,-14
13,CNC(=S)N/N=C(/C)CCC/C(C)=N/NC(=S)NC,36
14,Nc1ccc(/C=C/c2ccc3cccnc3c2)cc1,5
15,COc1ccc2c3c1OC(C)C31CC(=O)CCC1CC2 (stereo unspecified),-2
16,CCOC(=O)Nc1ccc(C)c(NC(=O)OCC)c1,5
17,CCN(CC)CCNc1ccc2nc(C)n3c4ccc(OC)cc4c(=O)c1c23,41
18,C[N+](C)([O-])CCCNc1c2ccccc2nc2cccc([N+](=O)[O-])c12,31

row,SMILES,growth inhibition [%]
1,O=C(c1cc(=O)c2ccc(O)cc2o1)c1ccc(Cl)cc1Cl,-11
2,CCCNC(=O)OCc1c(COC(=O)NCCC)c(-c2ccc(Cl)c(Cl)c2)n2c1CCC2,-39
3,O=C(Cc1ccccc1)NN1C(=O)C(Cl)C1c1cc(Br)cc(Br)c1O (stereo unspecified),2
4,CCOC(=O)C(Cc1c2ccccc2cc2ccccc12)(NC(C)=O)C(=O)OCC,-6
5,O=[N+]([O-])/C=C/c1cc2ccc3ccccc3c2[nH]1,39
6,Fc1ccc(Nc2ccc3ccccc3c2)cc1,-6
7,O=S1(=O)CCC2=CC(C(F)(F)F)=CC(C(F)(F)F)=CN21,61
8,O=C(Cc1ccccc1)NNc1nc(NNC(=O)c2ccncc2)nc(Nc2ccc([N+](=O)[O-])cc2)n1,2
9,CCCCS/C(=C(/C#N)C(N)=O)c1cc2c([nH]1)CCCC2,25
10,O=C(O)c1ccccc1C(=O)OC1CCc2ccccc2C1 (stereo unspecified),-1
11,CCOC(=O)/C(=C\c1cccc(C)c1)C(C)=O,-13
12,NC(=S)N/N=C1\c2ccccc2CCC1CCC1(O)CCc2ccccc2C1=O (stereo unspecified),35
13,Cc1cccc2c(Cl)c3cccc(C)c3nc12,1
14,CC(C)OC(=O)NNc1c(Cl)cc(Cl)cc1Cl,-2
15,Nc1ccc2c(c1)C(=O)c1c(F)cccc1-2,-4
16,N#CSCC1COc2ccccc2O1 (stereo unspecified),-1
17,Cc1ccc(S(=O)(=O)NC(=O)C2C(=O)CC3(CCCCC3)CC2=O)cc1,-12
18,CC1=NN(C(=O)c2ccccc2O)C(=O)/C1=C/c1ccco1,-3
